Assay outcomes (PubChem BioAssay)
HP1b chromo inh: HTS for Inhibitors of HP1-beta Chromodomain Interactions with Methylated Histone Tails. Chromobox protein homolog 1 (Homo sapiens), P83916. AlphaScreen HP1-beta / biotin-H3K9me3 peptide binding. Potency, µM (series often up to 114 µM), for inactives: at the top dose activity change, negative = inhibition, hits mostly inhibitors. actives 0.56% (n = 390,000). AID 540317, 2011; note: nearly all actives have a fitted effect of over 70% in size
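AlphaScreen: HP1-beta (50 nM) preformed 30 min with biotin-H3(1-18)K9me3 peptide (50 nM) in PBS pH 7.4, 0.01% Tween-20. Compound added for 30 min at RT, then streptavidin donor/nickel chelate acceptor beads (10 ug/mL) for 30 min.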
Sfp inh: qHTS Assay for Inhibitors of Bacillus subtilis Sfp phosphopantetheinyl transferase (PPTase); Biochemical Sfp PPTase activity, qHTS; Potency, µM, without a hit: largest response in the series, negative = inhibition, usual class: inhibitors; actives 3.5% (n = 310,000); AID 1490, 2009;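 note: the enzyme is Sfp with the accession as filed and its product quenches rhodamine fluorescence; 0% = enzyme reaction without inhibitor and -100% = no enzyme wells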
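Fluorescence-quenching assay: 15 nM Sfp-PPTase preincubated 15 min at room temperature with compound, then 5 uM rhodamine-CoA and 12.5 uM BHQ-2-labelled YbbR peptide added. Fluorescence (ex 525/em 598 nm) read at start and after 30 min; difference gives rate.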
JMJD2A Tudor: qHTS Assay for Inhibitors of JMJD2A-Tudor Domain; AID 504339, 2011; actives 4.4% (n = 390,000); AlphaScreen JMJD2A-Tudor / H3K4me3 peptide binding; Lysine-specific demethylase 4A (Homo sapiens), O75164; Potency, µM (series often up to 114 µM), inactives show at the highest dose activity change, negative = inhibition, usual class: inhibitors; note: % is set by controls: 0 for no effect and ±100 for the full control effect; nearly all actives have a fitted effect of over 50% in size
G9a block: qHTS Assay for Inhibitors of Histone Lysine Methyltransferase G9a; Histone-lysine N-methyltransferase EHMT2 (Homo sapiens), Q96KQ7; G9a H3K9 monomethylation, AlphaScreen, 2 h; Potency, µM (titrated, usually from 102 µM), without a hit: top-dose activity, negative = inhibition, actives largely listed as inhibitors; actives 8.8% (n = 350,000); AID 504332, 2011; note: % is set by controls: 0 for no effect and ±100 for the full control effect; nearly all actives have a fitted effect of over 75% in size
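G9a (20 nM) preincubated 15 min RT with compounds, then 500 nM biotinylated H3K9 peptide and 20 uM SAM added; 2 h RT reaction. Monomethyl-H3K9 product detected by AlphaScreen with anti-H3K9me1 antibody, streptavidin donor and anti-rabbit IgG acceptor beads.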
BAZ2B block: qHTS Assay for Inhibitors of BAZ2B; Bromodomain adjacent to zinc finger domain protein 2B (Homo sapiens), Q9UIF8; AlphaScreen BAZ2B-H3K14Ac peptide displacement; Potency, µM (doses to about 114 µM), inactives show top-dose activity change, negative = inhibition, usual class: inhibitors; actives 4.4% (n = 360,000); AID 504333, 2011; note: % is set by controls: 0 for no effect and ±100 for the full control effect; nearly all actives have a fitted effect of over 60% in size
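Protein-peptide AlphaScreen: BAZ2B 50 nM, b-H3K14Ac 50 nM, 1x PBS pH 7.4 + 0.01% Tween-20. Preincubation 30 min RT; cpd 30 min RT (top 110 uM); beads 20 min RT, light-protected.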
The depositor's hits bear a star; ? = inconclusive; / = not tested or not shown; [ ] = remark or other dose. Compounds with a hit are over-represented: about 12% of the library has one in this group of screens. Calls come from the whole dose curve; as a rule, active = well fitted curve in the direction sought with a large enough effect; inconclusive = small, poorly fitted or top-dose-only effect, or another doubt; inactive = no such curve, though single readings can be large; an effect the other way counts as inactive or inconclusive. Potency is the fitted concentration of half-maximal effect.

SMILES	HP1b chromo inh	Sfp inh	JMJD2A Tudor	G9a block	BAZ2B block
CC(C)COc1ccc(C(=O)Nc2ccc(S(=O)(=O)Nc3ncccn3)cc2)cc1	25%	/	-15%	-3%[59 µM]	0%
Cc1nc(-c2ccc3c(c2)OCCO3)cs1	8%	?	-11%	32µM*	-16%
COc1ccc(CC(=O)Nc2c(C(=O)N3CCN(c4ncccn4)CC3)oc3ccccc23)cc1	26%	5%	-24%	/	-26%
O=C(O)c1ccc(COc2ccc3c4c(c(=O)oc3c2)CCC4)o1	-22%	-19%	?	40µM*	?
Cc1c(NC(=O)CSc2ccc3c(c2)OCCO3)c(=O)n(-c2ccccc2)n1C	?	20%	50µM*	-24%	19%
CCSC1=NC2(CCN(C(=O)NC3CCCCC3)CC2)N=C1c1ccc(Cl)cc1	39%	/	3%	-4%[59 µM]	8%[57.1 µM]
COCCN(C(=O)c1ccc(-c2ccc([N+](=O)[O-])cc2)o1)c1c(N)n(CC(C)C)c(=O)[nH]c1=O	23%	/	-15%	45µM*	-1%
COc1ccc(NC(=O)c2ccccc2)c([N+](=O)[O-])c1	-23%	0%	-36%	79µM*	?
O=C(NCc1n[nH]c(=S)n1-c1ccccc1)c1ccco1	27%	?	16µM*	8.9µM*	8%
COc1ccc(O)c(C2Nc3ccccc3C(=O)N2Cc2ccccc2)c1 (configuration not stated)	/	/	79µM*	/	/
C[C@H](CN1c2ccccc2Sc2cccnc21)N(C)C	/	13%	/	?	/
Cc1nn(Cc2ccc(F)cc2)c(C)c1NC(=O)c1cc(-c2ccco2)on1	8%	-15%	-11%	56µM*	-32%
CN1CCN(c2nc3c(S(=O)(=O)c4ccc(Br)cc4)nnn3c3ccsc23)CC1	16%	/	?	-31%[59 µM]	-21%
NC(=O)c1c(NC(=S)Nc2ccc(F)cc2)sc2c1CCCC2	-5%	22µM*	-4%	22µM*	-21%
CCCCCC/C=C\CCCCCCCc1cccc(O)c1C(=O)O	/	9%	/	3%[2.33 µM]	/
Nc1ccc(O)c([N+](=O)[O-])c1	-8%	/	-29%	-28%[0.501 µM]	-39%
O=C(CNC(=O)c1n[nH]c2ccccc12)Nc1ccc(F)c(F)c1F	36%	/	-7%	/	/
CCOc1cc(Br)c(C(C)NC(=O)c2cccnc2)cc1OCC (configuration not stated)	42%	/	6%	/	/
CCc1ccc[n+](-c2[nH]c(=O)sc2/C=N/N=C(\N)[O-])c1	22%	?	6%	17%	-27%
NS(=O)(=O)c1cccc(NC(=O)Nc2ccccc2)c1	16%	1%	-1%	/	-11%
COc1ccc(Cl)cc1NC(=O)Cn1nnc2sc(-c3ccccc3)cc2c1=O	19%	/	-24%	1%[59 µM]	-26%
Cc1ccc(C(=O)Nc2ccccc2)cc1S(=O)(=O)N1CCN(C)CC1	13%	7%	2%	12%	7%
Cc1ccc2c(=O)cc(C(=O)N(Cc3ccc(N(C)C)cc3)C3CCS(=O)(=O)C3)oc2c1 (configuration not stated)	27%	/	-30%	?	?
Cc1nn(C(C)C(=O)NC2C(=O)N3C(C(=O)O)=C(CSc4nnnn4C)CSC23)cc1Cl (configuration not stated)	41%	79µM*	-21%	?	?
Cc1ccc[n+](C2C(c3ccc([N+](=O)[O-])cc3)C(C#N)=C([S-])NC2(O)C2CC2)c1 (configuration not stated)	16%	25µM*	-29%	16µM*	?
SMILES	HP1b chromo inh	Sfp inh	JMJD2A Tudor	G9a block	BAZ2B block
CCc1c(C)nc2[nH]nc(NC(=O)C(F)(F)F)n2c1=O	-14%	-3%	89µM*	16µM*	?
O=[N+]([O-])c1cccc(/C=N/NS(=O)(=O)c2ccccc2)c1	50%	0%	-19%	/	-7%
CC1=C(C(=O)OCC2CCCO2)C(c2ccc(C)o2)C2=C(CC(c3ccc(F)cc3)CC2=O)N1 (configuration not stated)	10%	-16%	-30%	0%[12.7 µM]	-10%
CC1(C)CC(=O)C2=C(C1)c1c(ccc3ccccc13)NC2c1cc([N+](=O)[O-])cc([N+](=O)[O-])c1O (configuration not stated)	?	4µM*	56µM*	?	50µM*
COc1ccc(CC(=O)Nc2ccc(S(=O)(=O)NCC3CCCO3)cc2)cc1 (configuration not stated)	-7%	?	-13%	10µM*	7%
COc1ccc(-c2cc(C)no2)cc1S(=O)(=O)NCc1ccc(OC(C)C)cc1	33%	18%	11%	-16%[59 µM]	-28%
O=C(CCN1CCOCC1)NNC(=S)NC(=O)c1ccccc1	28%	45µM*	18µM*	11µM*	/
NC(=O)c1c(NC(=O)c2cc(-c3ccc(F)cc3)on2)sc2c1CCCC2	-23%	/	-31%	1.8µM*	-13%
O=C(/C=C/c1ccc(Br)cc1)Nc1ccc(S(=O)(=O)Nc2ncccn2)cc1	33%	10%	-14%	/	89µM*
Cc1ccc(NC(=O)N2CC3CCCN3c3ccccc32)cc1C (configuration not stated)	?	/	50µM*	10µM*	25µM*
COc1cc(CNc2nc3ccccc3n2C)cc(OC)c1OC	10%	6%	-9%	18%[59 µM]	4%
Cc1sc2nc(CSc3nc4ccccc4s3)[nH]c(=O)c2c1C	/	0%	/	8.9µM*	?
CN(C)CCCOc1cccc(Cl)c1	?	-19%	18µM*	14µM*	79µM*
CS(=O)(=O)c1ccc(-c2nc(-c3ccc(F)cc3)c(-c3ccncc3)[nH]2)cc1	/	-1%	/	11%[59 µM]	/
COc1ccc(CNC(=O)c2ccc(C(C)(C)C)cc2)cc1	17%	-6%	-9%	/	0%
CC1CN(S(=O)(=O)c2cccc(C(=O)OCCOc3ccccc3)c2)CC(C)O1 (configuration not stated)	47%	/	16%	5%[12.7 µM]	6%
Cn1cc(Cl)c(C(=O)NNC(=S)NCc2ccco2)n1	-5%	56µM*	-25%	40µM*	9%
Cc1nc(SCC(N)=O)c(C#N)c(C)c1C	50%	7%	-11%	-3%	3%
Cc1n[nH]c(=S)n1/N=C/c1ccc(OCc2ccc(Cl)cc2Cl)cc1	50%	?	-6%	11µM*	4%
